# AID504770 = growth inhibitors of E. coli YBA685 in a screen for V. cholerae RctB (chromosome II replication) inhibitors. E. coli YBA685 rctB-dependent plasmid, OD600 growth, 3 h; hits give low values. z-score (concentration not given with the values). 130,000 tested, 0.27% active; in the data active = z-score below about -2, passing the limit was not always enough
# Mtb MbtI inh = inhibitors of Mycobacterium tuberculosis siderophore enzyme MbtI; inhibition, % (no concentration beside the values); 100,000 tested, 0.89% active; AID 493033; purified MbtI enzyme, fluorescence intensity read-out; in the data active = inhibition mostly above about 56%, no sharp cut-off; inactive = mostly below about 77%
# Mtb MenB inh = inhibitors of Mycobacterium tuberculosis MenB enzyme | P9WNP5 | MenB enzyme assay, absorbance read-out | inhibition, % (no concentration beside the values) | 100,000 tested, 0.43% active | AID 540299; in the data active = inhibition above about 21%, passing the limit was not always enough
# Target sequence (P9WNP5 whole entry, looked up): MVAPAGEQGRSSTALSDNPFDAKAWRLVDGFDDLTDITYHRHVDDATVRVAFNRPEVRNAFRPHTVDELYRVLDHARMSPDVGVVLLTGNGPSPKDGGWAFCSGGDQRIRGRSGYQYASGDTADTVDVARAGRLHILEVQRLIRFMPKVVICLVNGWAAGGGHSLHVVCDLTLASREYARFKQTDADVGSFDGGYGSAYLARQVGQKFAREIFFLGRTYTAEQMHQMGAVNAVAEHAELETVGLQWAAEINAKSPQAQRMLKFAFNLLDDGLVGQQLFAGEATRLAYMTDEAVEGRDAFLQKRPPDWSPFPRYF
# Polio RdRp inh = poliovirus RNA polymerase inhibition. P03300. poliovirus polymerase elongation, fluorescence polarization; hits give low values. % elongation, % (compound at 16.7 µg/mL). 150,000 tested, 0.66% active; in the data active = % elongation below about 90%
# Numbers stand for hits; – = inactive; · = not tested or not shown; ! = not confirmed by another sample. Compounds with a hit are over-represented: about 1.5% of the library has one in this group of screens.
SMILES,AID504770,Mtb MbtI inh,Mtb MenB inh,Polio RdRp inh
CN(C)S(=O)(=O)c1ccc2c(c1)oc(=O)n2C,–,–,27.3,–
CCN(C(=O)/C=C/c1ccco1)c1nc2c(C)cccc2s1,–,–,–,–
S=C(NCc1ccc2c(c1)OCO2)N(Cc1ccco1)Cc1cccs1,–,60,–,88
N/C(=N/O)c1ccccc1N,–,–,42,–
CCOc1ccc(C(=O)NCC(=O)N2CCC(C)CC2)cc1OCC,–,–,–,–
Cc1ccc(NC(=O)c2ccc3nc[nH]c3c2)cc1C,–,–,–,–
Nc1nc(N)c2[nH]c(-c3ccccc3)nc2n1,–,–,–,68
NC(=O)c1c(NC(=O)CCOc2ccccc2)sc2c1CCCC2,–,·,·,·
Nc1nc2c(s1)CCc1c-2cnn1-c1ccccc1,–,·,–,42
Cc1cc(=O)[nH]c2[nH]n(-c3ccccc3)c(=O)c12,–,·,–,–
CC(=O)N1CCN(C(=S)c2ccc(-c3cccc(Cl)c3Cl)o2)CC1,–,96.3,–,–
COc1ccc(-c2nc(CNC(=O)Nc3ccccc3)c(C)o2)c(OC)c1,·,·,·,–
Cc1cccc(NC(=O)CSc2nnc(C)c(=O)[nH]2)c1,·,·,·,–
Cc1ccc2oc(-c3ccccc3C(=O)O)cc(=O)c2c1,–,·,·,·
Cc1n[nH]c(=S)n1CC1CCCO1 (stereo not given),–,–,–,–
COc1cccc(C(=O)Nc2ccccc2OCc2cc(=O)n3ccccc3n2)c1,·,·,·,–
CCO/C=C1/C(=O)N(c2ccc(Cl)cn2)C(=O)c2ccccc21,–,–,–,85.0
CCOC(=O)c1sc(N=NC2=C(O)CCCC2=O)c(C(=O)OCC)c1C,–,–,–,42.0
CCN(C(=O)NC1(C(F)(F)F)Oc2ccc(Cl)cc2O1)C1CCCCC1 (stereo not given),–,71,–,–
Cc1cccc(NC(=O)c2oc3ccccc3c2NC(=O)Cc2coc3c(C)c(C)ccc23)c1,·,·,·,–
O=C(Oc1cc(Cl)cc(Cl)c1)C12CC3CC(CC(C3)C1)C2,–,–,–,–
O=C(NCCc1ccccc1)c1ccc(Cn2c(=O)c3cccn3c3cccnc32)cc1,·,·,·,–
O=C(O)CCCC(=O)c1ccccc1,–,–,–,–
CC(c1n[nH]c(=S)n1Cc1ccccc1)N(C)C (stereo not given),–,59,–,–
COc1ccc(NC(=O)c2c(NC(=O)c3ccncc3)sc3c2CCC(C(C)(C)C)C3)cc1 (stereo not given),·,·,·,–
SMILES,AID504770,Mtb MbtI inh,Mtb MenB inh,Polio RdRp inh
CC(=O)Nc1ccc(C(=O)CSc2nnnn2C(C)C)cc1,–,–,–,–
Cc1ccc(-n2c(=O)c3sccc3n(CC(=O)c3ccc(Br)cc3)c2=O)cc1F,–,–,–,–
CCc1ccc(N2C(=O)CC(Sc3ccccc3N)C2=O)cc1 (stereo not given),–,–,–,–
CC(=NCc1cccnc1)c1c(C)[nH]n(-c2nc3ccccc3s2)c1=O,–,–,34.4,–
CS(=O)(=O)NNc1nccc(-c2cccnc2)n1,–,87.3,–,–
O=C1CSC(=Nc2cccc3ccccc23)N1,–,–,–,–
O=C(OCC#Cc1ccc(-c2ccccn2)s1)c1cccs1,–,·,·,·
Cc1cc(=O)oc2c(/C=N/c3ccccn3)c(O)ccc12,–,–,–,88.0
CNC(=S)NCCN1C(=O)S/C(=C\c2cccnc2)C1=O,-3.05,–,–,–
Clc1ccc(CNc2nc3ccccc3[nH]2)cc1Cl,-2.8,–,–,–
CCc1ccc(OC(=O)CSc2nnc(-c3ccc4c(c3)OCO4)o2)cc1,·,·,·,–
O=C1CC(n2nnnc2-c2ccccc2)C2COC1O2 (stereo not given),–,·,–,–
CC1SC(c2ccccc2)NC1=O (stereo not given),–,90.6,–,–
COc1ccc(C(=O)n2nc(-c3ccco3)nc2NCc2cccs2)cc1OC,·,·,·,–
Clc1ccccc1C1SCC2Nc3ccccc3CN21 (stereo not given),–,–,70.5,–
CCN1C(=O)/C(=C\c2ccc(-c3ccc(Cl)c(C(=O)O)c3)o2)SC1=S,–,66.6,–,–
Cc1nnc(SCC(=O)Nc2ccccc2)n1N,–,·,·,·
CCC(C)NC(=O)c1nc2c(nnn2Cc2ccccc2Cl)c(=O)[nH]1 (stereo not given),–,–,–,–
Cn1ncc(Br)c1C(=O)NN,–,·,–,–
CCC(=O)N1CCc2cc(S(=O)(=O)NC(Cc3ccccc3)C(=O)Nc3ccccc3C)ccc21 (stereo not given),·,·,·,–
S=c1[nH]ccn1Cc1ccccc1,–,68,–,–
O=C(Nc1ccccc1N1CCCCC1)c1ccco1,–,·,·,·
O=C(NC(C(=O)O)C12CC3CC(CC(C3)C1)C2)c1ccccc1 (stereo not given),–,·,·,·
Cc1sc2nc(CCl)[nH]c(=O)c2c1-c1ccccc1,–,81.5,·,89.0
CCOC(=O)c1s/c(=N/N=C(C)C)n(C)c1C,–,56,–,–
SMILES,AID504770,Mtb MbtI inh,Mtb MenB inh,Polio RdRp inh
CCOC(=O)C1=C(CSc2nnc(-c3cccs3)n2-c2ccccc2)NC(=O)NC1C (stereo not given),-2.5,–,–,–
O=C(CN1C(=O)c2ccccc2C1=O)c1ccc(Cl)cc1,–,–,–,6.0
CN1CCN(S(=O)(=O)c2ccccc2C(F)(F)F)CC1,–,–,–,89
Clc1ccc(Nc2nnns2)cc1,–,59,–,–
COc1ccc(CCNC(=O)CSc2nnc(C)s2)cc1OC,–,–,–,–
CC(=O)Nc1scc2c1c(=O)oc1ccccc12,–,–,–,–
CN1CCN(c2nc(N3CCN(CCO)CC3)nc3ccccc23)CC1,–,·,–,–
Cc1nnc(SCc2ccccc2)c2cc3sccc3n12,·,·,·,–
O=c1c(=Nc2ccc(O)cc2)c(=O)c2ccccc12,–,–,·,49.0
Cc1cc(C)c(C#N)c(SCC(=O)OC(C)C)n1,–,–,–,–
C1COCCNCCOCCN1,–,–,–,88
Cc1c(C(=O)CSc2ncc(C#N)c(N)n2)c2ccccc2n1C,–,·,30,–
Cc1ccccc1-c1ocnc1C(=O)Nc1cccnc1,–,–,30,–
CC(C#N)Sc1nnc(-c2cccs2)n1CC1CCCO1 (stereo not given),–,–,–,–
O=c1[nH]c(NCCO)nc2ccccc12,–,–,–,–
N#CC1=C(S)NC(=O)C(C#N)C12CCCCC2 (stereo not given),–,91.0,–,–
S=c1[nH]nc(C2COc3ccccc3O2)o1 (stereo not given),–,73.4!,–,–
Cc1ccc(-c2csc(-n3sc4ccccc4c3=O)n2)cc1,–,86.8,·,–
COCCn1c(C)cc(/C=N/n2c(Cc3cccc4ccccc34)n[nH]c2=S)c1C,–,73.2,–,–
Cc1ccc(C)c(NC(=O)Cn2c(=O)n(Cc3nc(C)no3)c(=O)c3cc4c(cc32)OCO4)c1,·,·,·,–

# Screens as filed in PubChem BioAssay.
